In the library only some 3.6% were active in any assay of this set; here they are far more common.
CendR NRP1 mod = modulators of CendR peptide binding to NRP-1, primary screen, biochemical, fluorescence polarization, uHTS | Neuropilin-1 (Homo sapiens), O14786 | FAM-RPARPAR peptide binding to NRP-1 | inhibition, % at 25 µM | actives 0.85% (n = 360,000) | AID 602438, 2012;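 active means inhibition or corrected inhibition above about 18%, plus a signal ratio from 0.5 to 1.5, limit read from the data, passing the limit was not always enough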
Target sequence (O14786 whole entry, looked up): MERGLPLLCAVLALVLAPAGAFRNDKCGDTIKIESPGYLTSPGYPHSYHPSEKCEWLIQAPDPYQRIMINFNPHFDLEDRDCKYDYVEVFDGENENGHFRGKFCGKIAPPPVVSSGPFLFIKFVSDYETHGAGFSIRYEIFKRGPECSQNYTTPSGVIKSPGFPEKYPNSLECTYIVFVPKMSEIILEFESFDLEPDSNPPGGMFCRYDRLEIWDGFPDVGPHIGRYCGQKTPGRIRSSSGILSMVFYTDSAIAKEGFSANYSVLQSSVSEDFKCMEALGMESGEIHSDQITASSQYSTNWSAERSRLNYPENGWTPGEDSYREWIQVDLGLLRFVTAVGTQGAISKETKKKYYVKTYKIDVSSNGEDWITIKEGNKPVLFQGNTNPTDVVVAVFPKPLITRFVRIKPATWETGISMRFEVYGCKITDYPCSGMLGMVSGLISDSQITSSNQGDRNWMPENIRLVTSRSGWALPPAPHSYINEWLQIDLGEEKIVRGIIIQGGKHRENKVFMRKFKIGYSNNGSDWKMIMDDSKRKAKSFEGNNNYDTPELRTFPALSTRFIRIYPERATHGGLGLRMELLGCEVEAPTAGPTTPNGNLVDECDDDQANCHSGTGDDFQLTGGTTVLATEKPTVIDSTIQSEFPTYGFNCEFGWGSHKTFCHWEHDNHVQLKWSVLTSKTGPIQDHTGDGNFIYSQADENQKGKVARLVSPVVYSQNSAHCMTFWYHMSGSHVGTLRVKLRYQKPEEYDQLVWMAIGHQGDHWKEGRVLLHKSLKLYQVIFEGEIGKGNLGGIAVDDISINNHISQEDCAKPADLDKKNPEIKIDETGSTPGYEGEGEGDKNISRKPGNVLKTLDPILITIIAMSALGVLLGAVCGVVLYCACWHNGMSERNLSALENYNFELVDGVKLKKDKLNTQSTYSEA
Myeloid diff 2 = induction of myeloid progenitor differentiation, primary screen, cell-based, flow cytometry, MLPCN library | AID 624256, 2012 | calls only at 10 µM | actives 1% (n = 360,000) | ER-HoxA9 myeloid progenitors, lysozyme-GFP differentiation;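 active means normalized GFP-positive differentiation at or above the plate's own cutoff, the solvent-only control mean plus 3 SD; inconclusive means no clear call, values can overlap the other calls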;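 further: cells exposed to compound for four days before flow analysis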
NadD block = inhibitors of S. aureus NadD, primary screen, biochemical, colorimetric, uHTS. inhibition, % at 20 µM. purified NadD enzyme, colorimetric absorbance read-out. AID 602399, 2012. actives 0.78% (n = 360,000); in the data active means inhibition above about 26%
CRFR2-BP antag = antagonists of CRF-BP/CRF-R2 complex, primary screen, cell-based, HEK293, calcium dye fluorescence, uHTS; CRF-induced calcium fluorescence; inhibition, % at 11.8 µM; actives 0.59% (n = 350,000);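 active means inhibition of the ligand-induced calcium signal above about 50% at the single tested concentration, limit read from the data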
FAS-TE inh = FAS thioesterase domain inhibitors, primary screen, biochemical, fluorescence intensity, uHTS | recombinant FAS-TE, OMFH fluorogenic substrate, fluorescence endpoint | actives 0.67% (n = 360,000) | Fatty acid synthase (Homo sapiens), P49327 | inhibition, % at 15 µM;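 active means compounds whose normalised, plate-corrected inhibition of enzyme fluorescence in the single-dose primary screen is 50% or more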
FAS-TE conf = FAS thioesterase domain inhibitors, confirmation, biochemical, fluorescence intensity, single concentration. shares compounds with FAS-TE inh. recombinant FAS-TE, OMFH fluorogenic substrate. inhibition, % at 15 µM. actives 45% (n = 2,300). AID 624325, 2012;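 active means compounds inhibiting the enzyme by at least 50% at 15 µM in any one of the replicates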
Each line names hits and unclear results; the compound was inactive in the other large screens (follow-up assays come after a bar, where shown).

CCOC1=C2[C@H](c3ccc(Cl)cc3)N(S(=O)(=O)c3ccc(C)cc3)C[C@H]2n2c(=O)n(-c3ccccc3)c(=O)n2C1	FAS-TE inh 56 (no result: CRFR2-BP antag) | FAS-TE conf inactive
C=CCNC(=O)NC(=O)COC(=O)[C@H](C)NS(=O)(=O)c1c(C)c(C)cc(C)c1C	none
CC1=C(C(=O)N2CCOCC2)CC(CC(=O)NCCCCc2ccccc2)C(=O)N1Cc1ccc(F)cc1 (stereo not drawn)	none
O=C(CC1CC1)Nc1ccc2c(c1)[C@@H]1C[C@H](CC(=O)NC3CCCC3)O[C@@H](CO)[C@@H]1O2	none
CCC(=O)Nc1cccc(NC(=S)NC(=O)c2ccccc2Cl)c1	none
COc1ccc(NC2=Nc3ccccc3N3C2=Nc2c(c(C)nn2-c2ccc(C)cc2)C3c2cccnc2)cc1 (stereo not drawn)	FAS-TE inh 69.7 | FAS-TE conf inactive
O=C(O)COc1ccccc1C=NNc1ccc([N+](=O)[O-])cc1S(=O)(=O)Nc1ccc(Cl)cc1	FAS-TE inh 50.1 | FAS-TE conf 61.9
COc1ccc(C(=O)NC2CC2)cc1OC1CCN(Cc2ccc(F)cc2)CC1	none
O=C(/C=C/c1cccc([N+](=O)[O-])c1)NCCSCc1ccc(Cl)cc1Cl	FAS-TE inh 58.8 | FAS-TE conf 58.0
Cc1ccc(S(=O)(=O)N2CCOCC2)cc1NC(=O)CSc1nc2ccccc2c(=O)n1Cc1ccccc1	FAS-TE inh 50.3 | FAS-TE conf inactive
O=C1Nc2cc(Cl)c(Cl)cc2N(O)N1c1ccc(Cl)c(Cl)c1	FAS-TE inh 62 | FAS-TE conf 67
Cc1cc(CNC(=O)c2ccc3c(c2)OCO3)c2ccccc2n1	Myeloid diff 2 inconclusive
COc1ccc(Br)cc1CN(C)C(C)C(=O)Nc1cc([N+](=O)[O-])ccc1OC (stereo not drawn)	FAS-TE inh 54.3 | FAS-TE conf inactive
COc1cccc(C2=Nn3c(nnc3-c3ccccc3O)SC2)c1	none
CCOC1=C2CN(S(=O)(=O)c3ccc(C)cc3)[C@@H](c3cccs3)C[C@H]2[C@H]2C(=O)N(c3ccccc3)C(=O)[C@H]2C1	FAS-TE inh 77.5 (no result: CRFR2-BP antag) | FAS-TE conf inactive
O=C(CSc1nnc(CNc2ccccc2)o1)N1CCc2ccccc21	none
Cc1cccn2c(=O)c(/C=C(\C#N)S(=O)(=O)c3ccccc3)c(N3CCCCC3)nc12	FAS-TE inh 54.0 | FAS-TE conf inactive
COc1ccc(/C=c2\sc3nc(-c4ccccc4)c(-c4ccccc4)n3c2=O)cc1OC	none
COC(=O)c1cc(C(=O)OCC(=O)NCc2cccs2)cc([N+](=O)[O-])c1	FAS-TE inh 64 | FAS-TE conf inactive
O=C1/C(=C/c2cccs2)SC(=S)N1CCC(=O)N1CCCCC1CCO (stereo not drawn)	Myeloid diff 2 inconclusive
Cn1c(=O)c([N+](=O)[O-])c(N2CCN(Cc3ccc4c(c3)OCO4)CC2)c2ccccc21	FAS-TE inh 86.1 | FAS-TE conf 53.8
O=C(NCc1ccccc1)c1ccc(Br)cc1	none
COc1ccc(Cc2nc3c4c(ncn3n2)Oc2ccc3ccccc3c2C4c2ccc(OC)c(OC)c2)cc1 (stereo not drawn)	FAS-TE inh 59 | FAS-TE conf inactive
O=[N+]([O-])c1ccc(CS(=O)(=O)c2ccc(Cl)cc2)cc1	none
CCc1ccc([C@H]2C[C@H]3[C@H]4C(=O)N(c5ccccc5)C(=O)[C@H]4CC(=O)[C@@H]3CN2S(=O)(=O)c2ccc(C)cc2)cc1	FAS-TE inh 74.2 (no result: CRFR2-BP antag) | FAS-TE conf inactive
O=C(NCC1CCCO1)C(c1cccs1)N(C(=O)c1ccc(CN2CCOCC2)o1)c1ccc(Cl)cc1 (stereo not drawn)	none
COC1=CC(=O)c2c(ccc3ncnc(N)c23)C1=O	none (no result: Myeloid diff 2)
NC(=O)c1ccc(C(F)(F)F)n(Cc2c(Cl)cccc2Cl)c1=O	FAS-TE inh 50 | FAS-TE conf inactive
Cc1ccc(S(=O)(=O)N2C[C@H]3C(=O)C[C@@H]4C(=O)N(c5ccccc5)C(=O)[C@@H]4[C@@H]3C[C@H]2c2cccs2)cc1	FAS-TE inh 70.0 (no result: CRFR2-BP antag) | FAS-TE conf inactive
O=C(c1ccco1)N1CCN(C(=S)Nc2cccc([N+](=O)[O-])c2)CC1	none
COc1cccc(CNC(=O)COC(=O)c2cc([N+](=O)[O-])ccc2N2CCCC2)c1	FAS-TE inh 81 | FAS-TE conf 85
COc1ccccc1NS(=O)(=O)c1cccc(C(=O)N/N=C/c2c(C)nn(-c3ccccc3)c2N2CCCC2)c1	FAS-TE inh 62 | FAS-TE conf inactive
O=C(NCC(=O)N(Cc1ccccc1)C(C(=O)NC1CCCC1)c1ccncc1)c1ccco1 (stereo not drawn)	none
CC(C)(C)NC(=O)NC(=O)COC(=O)C1CCN(S(=O)(=O)c2cccs2)CC1	FAS-TE inh 53 | FAS-TE conf 46
CC(C)(C)C(=O)Nc1nc(C2CCCN2S(=O)(=O)c2ccc(Cl)cc2)cs1 (stereo not drawn)	FAS-TE inh 55 | FAS-TE conf 65
O=C(NCC1CCCO1)[C@@H]1CSC2c3ccccc3C(=O)N21 (stereo partly drawn)	none
COc1cccc(/C=N/NC(=O)c2ccc3nc[nH]c3c2)c1O	none
COc1ccc(C(=O)NC(CC(=O)O)c2cc([N+](=O)[O-])ccc2Cl)c(SC)c1 (stereo not drawn)	FAS-TE inh 50.5 | FAS-TE conf 63.9
Cc1cccc(OCC(=O)N/N=C/c2cc([N+](=O)[O-])ccc2N2CCOCC2)c1	FAS-TE inh 66 | FAS-TE conf 57
COc1cc(CCc2ccccc2)c(C(=O)O)c(O)c1C/C=C(/C)CCC=C(C)C	CRFR2-BP antag 72.0, FAS-TE inh 87.4 | FAS-TE conf 59.2
CC(C)(C)NS(=O)(=O)c1ccc(NC(=O)c2cc(-c3ccccc3)nc3ccccc23)cc1	none
O=C(NCCCCc1ccccc1)c1cc([N+](=O)[O-])cc([N+](=O)[O-])c1	FAS-TE inh 52 | FAS-TE conf 53
O=C(Nc1ccc(Cl)c(C(F)(F)F)c1)[C@@H]1CC=C[C@@H]2CCN(C3CCCCC3)C(=O)[C@@H]21	none
CC(C)NC(=O)N[C@H]1C=C[C@H](CC(=O)NCc2ccc(Oc3ccccc3)cc2)O[C@@H]1CO	none (no result: NadD block, CRFR2-BP antag, FAS-TE inh)
COc1cccc2c1C(=O)c1c(O)c3c(c(O)c1C2=O)C[C@@](O)(C(=O)CO)C[C@@H]3O[C@H]1C[C@H](N)[C@H](O)[C@H](C)O1	Myeloid diff 2 inconclusive
CCOC(=O)c1[nH]c(C)c(C(=O)OCC)c1C	none
CCn1c2ccccc2c2cc(NC(=O)c3ccc(C)c([N+](=O)[O-])c3)ccc21	FAS-TE inh 52 | FAS-TE conf inactive
COc1ccc([N+](=O)[O-])cc1NC(=O)CC(c1ccccc1)c1ccccc1	FAS-TE inh 61.8 | FAS-TE conf 54.2
Cc1ccc([N+](=O)[O-])cc1NC(=O)CNC1CCCCC1	none

Screening results as filed in PubChem BioAssay.
